Screening results deposited in PubChem BioAssay by University of Kansas High Throughput Screening Laboratory.
An excerpt weighted towards active compounds, which were near 3.6% of everything screened.
Pf apPOL block: Pf-apPOL DNA polymerase inhibition; Recombinant Pf-apPOL, molecular beacon fluorescence, 1.5 h; inhibition, % at 10 µM; 210,000 tested, 0.25% active; AID 1794808
mHTT CaM bind: inhibitors of human mutant huntingtin-calmodulin interaction; inhibition, % at 15 µM; 190,000 tested, 3.6% active; P42858; AlphaScreen His-mHTT/GST-CaM binding, luminescence;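 also: 0% = both proteins with DMSO and 100% = one protein alone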
Starred values were filed as active, the others as inactive; . = not tested or not shown; ! = not confirmed by another sample. Rule as the data show it: active = inhibition above about 50%; inactive = the rest.

SMILES | Pf apPOL block | mHTT CaM bind
Cn1cc(CCC(=O)NCc2ccco2)c2ccccc21 | -12 | 3
O=[N+]([O-])c1cccc(CN2CCc3ccccc3C2)c1 | -5 | -3
O=C(NCCCn1ccnc1)C(=O)Nc1ccc2c(c1)OCCO2 | -2 | -3
CCOC(=O)C(=Cc1ccccc1)C(=O)c1ccccc1OCc1ccccc1 | -4 | .
COc1cc(OC)c(C2SCCN2S(=O)(=O)c2ccc(Br)cc2)cc1OC (stereo not drawn) | 1 | 51*
Cc1onc(-c2c(Cl)cccc2Cl)c1C(=O)Nc1ccc(F)c([N+](=O)[O-])c1 | 42 | 63*
COc1ccc(OC)c(CNc2sc3c(c2C(=O)Nc2ccccc2OC)CCC3)c1 | 4 | 82*
COc1cc(/C=C2/C(=O)N(c3ccc(C(=O)O)cc3)N=C2C)c([N+](=O)[O-])cc1OC | 100* | 6
O=C(Nc1nncs1)c1c(O)c2cccc3c2n(c1=O)CC3 | -2 | -7
CCOc1ccc(N=C(C)C2=C(O)c3ccccc3C2=O)cc1 | -8 | 5
CC(=O)Nc1cccc(NC(=O)c2sc3nc(-c4ccccc4)cn3c2C)c1 | -2 | 12
COc1ccc(Br)cc1/C=C1\N=C(c2ccc(Cl)c([N+](=O)[O-])c2)OC1=O | 4 | -6
COc1ccc(NC(=O)N2CCc3c(nc4cc(-c5ccccc5)[nH]n4c3=O)C2)c(OC)c1 | 0 | 52*
S=C1NC2(CCCC2)NN1c1ccccc1 | 9 | .
COc1ccc(Cl)cc1NC(=O)c1c(NCc2cccn2C)sc2c1CCCC2 | -15 | 65*
Oc1ccc(-c2[nH]ncc2Oc2ccc(-c3ccccc3)cc2)c(O)c1 | 0 | 51*
COc1cc(C(=O)NCC2CCN(S(C)(=O)=O)CC2)cc(OC)c1OC | 1 | 1
O=C(Nc1ccc2oc(-c3ccccc3)nc2c1)c1cc([N+](=O)[O-])cc([N+](=O)[O-])c1 | -6 | 7
COc1ccc(NC(=O)C2CC2)cc1OC | 2 | 0
CC(=O)Nc1ncc(Br)cc1[N+](=O)[O-] | -13 | 0
CC(=O)Nc1ccc(S(=O)(=O)Nc2ccc(S(=O)(=O)Nc3ccccc3)cc2)cc1 | 4 | 4
CCNC(=O)c1cc(N2CCOCC2)nc2ccccc12 | -3 | -4
CCCc1ccc(OCC(O)CN2CCN(c3ccc(OC)cc3)CC2)cc1 (stereo not drawn) | 1 | 61*
O=[N+]([O-])c1ccc(C2NCCS2)cc1 (stereo not drawn) | -3 | -1
CN1/C(=C\C(C[N+](=O)[O-])c2ccc3c(c2)OCO3)C(C)(C)c2ccccc21 (stereo not drawn) | -17 | 83*
SMILES | Pf apPOL block | mHTT CaM bind
CC(CCC(=O)N=Nc1c(O)[nH]c2ccc(Br)cc12)C1CCC2C3C(O)CC4CC(O)CCC4(C)C3CCC12C (stereo not drawn) | -5 | 63*
O=Nc1ccc(NOC(=O)/C=C/c2ccccc2)cc1 | -8 | 73*
CC(=O)c1cccc(NC(=O)c2cc(-c3ccc(Cl)cc3[N+](=O)[O-])oc2C)c1 | -11 | 20
Fc1ccc2c(c1)[C@@H]1C=CC[C@@H]1[C@H](c1ccccc1Cl)N2 | . | -4
COCCNC(=O)N1CCc2nc3cc(-c4ccc(OC)cc4)[nH]n3c(=O)c2C1 | 8 | 6
c1ccc(-c2nc3c4cnn(-c5ccccc5)c4ncn3n2)cc1 | -10 | -4
O=C(OCC12CC3CC(CC(C3)C1)C2)c1ccccc1 | -1 | -35
CCCc1sc(-n2c(C)ccc2C)c(C#N)c1C | . | 10
O=C(Nc1ccc2c(c1)OCO2)c1cn2c(n1)CCCC2 | -6 | 12
COc1ccc(N2CCN(C(=O)c3ccccc3)C(C)C2=O)cc1 (stereo not drawn) | 2 | 3
COC(=O)c1cnc2nc(C)ccc2c1Nc1ccc(Cl)cc1F | -3 | 38
COc1ccc(-c2csc(Nc3ccc(C)c(Cl)c3)n2)cc1F | -1 | 88*
Cc1ccc(S(=O)(=O)N=C2C=C(Br)C(=O)C(Br)=C2)cc1 | 0 | 45
COc1ccccc1-n1cnc2cc(NC(=O)c3cc(OC)c(OC)c(OC)c3)ccc21 | -2 | 21
O=C(CCSc1ccc(Cl)cc1)N1CCN(c2ccc(F)cc2)CC1 | -6 | 15
Cc1ccc2nc(/C(C#N)=C/c3ccc(-c4cc([N+](=O)[O-])ccc4O)o3)[nH]c2c1 | -1 | 56*
Cc1nc(Nc2ccc(F)cn2)sc1C(=O)N1CCN(C2CCCCC2)CC1 | 0 | 26
O=C(O)CCCCCN1C(=O)C(=Cc2ccc3c(c2)OCO3)SC1=S | 14 | 52*
O=C1Nc2ccc(Br)cc2/C1=C/c1ccco1 | -5 | 72*
COc1c(S(=O)(=O)n2nnc3ccccc32)ccc(Cl)c1Cl | -7 | 87*!
Cc1ccccc1NC(=O)NCC1CCN(Cc2cccs2)CC1 | -4 | -12
COc1ccccc1C1N(c2ccc(Cl)cc2)C(=O)C2CCCN21 (stereo not drawn) | -2 | 50*
O=C(Cc1ccc(Br)cc1)Nc1ncc([N+](=O)[O-])s1 | -3 | 12
Cc1cccc(CNC(=O)Cc2c[nH]c3ncccc23)c1 | 3 | 0
COc1ccc(N2CCN(c3cc(C(=O)N4CCC4)c4ccccc4n3)CC2)cc1 | 1 | 36
SMILES | Pf apPOL block | mHTT CaM bind
COc1ccc(CC(=O)N2CCCC(c3noc(-c4ccccc4OC)n3)C2)cc1Cl (stereo not drawn) | -2 | 27
Cc1ccc(C)c(S(=O)(=O)N=C2C=C(Br)C(=O)c3ccccc32)c1 | -7 | 46
CCCC1C(C#N)=C(N)SC(N)=C1C#N | -6 | 4
COc1ccccc1/C=C1/SC(=Nc2ccc(C)cc2)NC1=O | -2 | 12
CCc1ccc(S(=O)(=O)N=C2C=C(Nc3cccc(C(=O)O)c3)C(=O)c3ccccc32)cc1 | -3 | 80*
CCCC1CCC2(CCCN2CCOC(=O)Nc2cccc(Cl)c2)CC1 (stereo not drawn) | -7 | 95*
Cc1ccccc1N(C)S(=O)(=O)c1ccc2[nH]cc(C(=O)NC(C)C)c(=O)c2c1 | -9 | 30
COc1ccc(OCC(=O)N2CCC(n3nc(-c4ccsc4)ccc3=O)CC2)cc1 | -2 | 88*
CC(=O)N(CN1C(=O)c2ccc([N+](=O)[O-])cc2C1=O)c1ccc(F)cc1 | 3 | 23
CN(C)c1ccc(Nc2cc(N3CCOCC3)c3noc4c3c2C(=O)c2ccccc2-4)cc1 | -3 | 13
COc1ccc(OC)c(NC(=O)N2CCCCCC2c2ccc(C)s2)c1 (stereo not drawn) | -1 | 27
N#C/C(=C\c1ccc(O)c(Br)c1)c1nc(-c2cccc([N+](=O)[O-])c2)cs1 | -1 | 7
Cc1ccnc(Nc2nc(-c3cccs3)cs2)c1 | -5 | 25
CCOc1ccc(-n2c(SCC(=O)N3CCCC3)nnc2-c2c[nH]c3ccccc23)cc1 | -6 | 0
N=C1S/C(=C\c2ccc(-c3cccc(Cl)c3)o2)C(=O)N1c1nccs1 | -9 | 57*
Cc1ccnc(N2CCCC(C(=O)NC3CCCCC3)C2)n1 (stereo not drawn) | -1 | -15
CCOc1c(Cl)cc(C(=O)Nc2ccc(O)cc2)cc1Cl | -2 | 2
